Screening data deposited in PubChem BioAssay by National Center for Advancing Translational Sciences (NCATS).
Only a selection was taken, and hits are over-represented in it overall.
ERG-DNA inh = ERG Ets/DNA interaction inhibition; Potency, µM (top dose mostly 76.9 µM), hits mostly inhibitors; actives 0.028% (n = 370,000); P11308; fluorescence polarization, His-ERG Ets domain / labelled DNA; AID 624246; active = well fitted inhibition curve with a large enough effect in the polarisation, with a control signal flat; inconclusive = small, poorly fitted or top-dose-only effect, or effect the other way, or a change in a side signal; inactive = no such curve, though single readings can be large or run the other way; the % refers to the polarisation;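 note: polarization taken with two DNA probes labelled with fluorescein and Texas red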
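His-tagged ERG Ets domain (1 uM in the protein solution; 300mM KCl, 50mM Tris-HCl, 1mM EDTA, 1mM DTT, pH 7.5) received compound, then a probe mix of 5 nM fluorescein-DNA and 100nM Texas-615-DNA. Fluorescence polarization was read for both dyes.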
CXXC DNA block = inhibitors of human MLL CXXC domain-DNA interaction | Q03164 | MLL-CXXC / FITC-HOXA9 DNA fluorescence polarization | Potency, µM (highest dose often 115 µM), most hits filed as inhibitors | actives 0.037% (n = 290,000) | AID 2662; active = well fitted inhibition curve with a large enough effect in the polarisation, with a control signal flat, not every such curve was filed as active; inconclusive = small, poorly fitted or top-dose-only effect, or effect the other way, or a change in a side signal; inactive = no such curve, though single readings can be large or run the other way; the % refers to the polarisation
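Fluorescence polarization: 7 uM MLL-CXXC (stock) preincubated 5 min with compounds, then 50 nM fluorescein-HOX-A9 DNA (stock) added; 30 min ambient. Buffer 50 mM Tris-HCl pH 7.5, 50 mM NaCl, 1 mM DTT, 0.05% BSA.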
RGS12 GoLoco inh-1 = RGS12 GoLoco-Gai1 interaction inhibition. actives 0.44% (n = 230,000). Gai1:RGS12 GoLoco peptide FP, rhodamine, 10 min. Potency, µM (doses to about 61.6 µM), usual class: inhibitors. AID 880. P63096; active = well fitted inhibition curve with a large enough effect, not every such curve was filed as active; inactive = no such curve, though single readings can be large or run the other way; note: nearly all actives have a fitted effect of over 30% in size
Menin MLL FP TR = displaces Texas Red mutant MLL peptide from human menin; Menin + Texas Red MLL mutant peptide, fluorescence polarization; Potency, µM (titrated, usually from 61.6 µM), most hits filed as inhibitors; actives 0.23% (n = 270,000); AID 1768; active = well fitted inhibition curve with a large enough effect in the polarisation, with a control signal flat, not every such curve was filed as active; inconclusive = small, poorly fitted or top-dose-only effect, or effect the other way, or a change in a side signal; inactive = no such curve, though single readings can be large or run the other way; the % refers to the polarisation
Menin MLL FP FL = inhibitors of human menin-MLL interaction, wild-type MLL peptide. AID 1766. 290,000 tested, under 10 active. FP activity change, % at 61.4 µM. Fluorescence polarization, fluorescein-MLL peptide displacement from menin; active = well fitted curve in the direction sought with a large enough effect in the polarisation, not every such curve was filed as active; inconclusive = small, poorly fitted or top-dose-only effect, or effect the other way, or a change in a side signal; inactive = no such curve, though single readings can be large or run the other way; the % refers to the polarisation
RGS12 GoLoco inh-2 = confirmation of human RGS12 GoLoco motif inhibitors; Potency, µM (doses to about 57.1 µM), most hits filed as inhibitors; actives 50% (n = 110); Gai1/rhodamine-RGS12 GoLoco peptide fluorescence polarization; shares compounds with RGS12 GoLoco inh-1; active = well fitted inhibition curve with a large enough effect; inconclusive = small, poorly fitted or top-dose-only effect; inactive = no such curve, though single readings can be large or run the other way
A number is an active result; - = inactive; ? = inconclusive; . = no result shown; ! = a repeat was not active.

SMILES	ERG-DNA inh	CXXC DNA block	RGS12 GoLoco inh-1	Menin MLL FP TR	Menin MLL FP FL	others
Cc1cc(C)cc(-n2nnc(-c3nc(-c4ccccc4F)no3)c2C)c1	-	.	.	.	.
Oc1cccc(Nc2c3ccccc3nc3ccccc23)c1	-	-	.	31.6µM	-
Nc1cc(N)nc(SCC(=O)Nc2ccc(Br)cc2Cl)n1	-	-	6.31µM	-	-	RGS12 GoLoco inh-2=?
CC1(C)CC(=O)c2cc(-c3nc(-c4ccc(Cl)cc4)cs3)c(=O)n(-c3cccc(F)c3)c2C1	-	.	.	.	.
N#Cc1c(N)sc(=S)c2c1CCCCC2	?	-	25µM	?	?
Cn1c(SCC(=O)Nc2ccc3c(c2)oc2ccccc23)nnc1-c1ccccc1	.	-	3.55µM	-	-	RGS12 GoLoco inh-2=7.94µM
Cc1nc2[nH]c(=S)n(C)c(=O)c2nc1C	.	-	-	-	-
CN1CCC(=C2c3ccccc3C=Cc3ccccc32)CC1	-	-	-	?	-
CC1Cc2ccccc2N1S(=O)(=O)c1nnc(NC(=O)c2cccc(F)c2)s1 (centres undefined)	-	.	.	.	.
NC(=O)NC1NC(=O)NC1=O (centres undefined)	-	-	17.8µM!	-	-	RGS12 GoLoco inh-2=?
Cc1ccc(C(=O)NCC(c2cccs2)S(=O)(=O)c2cccs2)cc1C (centres undefined)	-	.	.	.	.
N#CCCn1c(=O)c(-c2ccc(Cl)cc2)nc2cnc(Nc3ccccc3)nc21	.	.	-	10µM	?
COc1cc(C(=O)N(Cc2cccnc2)Cc2cc3cc4c(cc3[nH]c2=O)OCCO4)cc(OC)c1OC	-	-	-	18µM	-
O=C(CC1SC(=NCCc2ccccc2)N(/N=C/c2cccs2)C1=O)Nc1ccc(Cl)cc1 (centres undefined)	-	-	-	40µM	-
CC(S)C(=O)NCC(=O)O (centres undefined)	.	-	10µM	-	-
COc1ccc(OC)c(CCNC(=O)Cn2sc3nc(C)cc(C)c3c2=O)c1	.	-	11.2µM	-	-	RGS12 GoLoco inh-2=3.98µM
COc1ccc(-n2c(SCc3ccccc3)nc3c([nH]c4ccccc43)c2=O)cc1	-	.	.	.	.
O=C1c2cccc3cc([N+](=O)[O-])cc(c23)C(=O)N1CCN1CCCC1	-	?	-	-	?
Cc1cc(C)c2c(=O)n(CC(=O)Nc3ccc(Br)c(C)c3)sc2n1	-	-	-	.	-	RGS12 GoLoco inh-2=-
CN=C1N[C@H](c2ccccc2)N(c2ccccc2)S1	.	.	5.62µM	-	-	RGS12 GoLoco inh-2=12.6µM
N#Cc1c(N)sc2c1CCCCCC2	-	-	.	-	-
O=C1c2cccc3c(N4CCCCC4)ccc(c23)C(=O)N1c1cccc(O)c1	-	?	-	-	?
Cc1ccccc1NC(=O)c1cccc(S(=O)(=O)Nc2cccc(C(=O)O)c2)c1	-	-	.	-	-
CCCCn1c(=O)[nH]c2nc3cc(NC(C)=O)ccc3nc2c1=O	-	-	-	.	?	RGS12 GoLoco inh-2=-
O=C1c2cccc3c(O)ccc(c23)C(=O)N1Cc1ccco1	?	?	11.2µM	-	?	RGS12 GoLoco inh-2=10µM
SMILES	ERG-DNA inh	CXXC DNA block	RGS12 GoLoco inh-1	Menin MLL FP TR	Menin MLL FP FL	others
CC1=NN(c2ccccc2)C(=O)/C1=C/c1ccc(-c2ccc(C)c(C(=O)O)c2)o1	-	.	.	.	.
CCOCCCNC(=O)Cn1ncc2c([nH]c3ccccc32)c1=O	-	.	.	.	.
C[N+]1=C2CCCCCN2C(O)(c2ccccc2)C1 (centres undefined)	.	-	14µM	-	-
Fc1cccc(Cl)c1Cn1c(-c2cccs2)nc2ccccc21	-	.	.	.	.
Cc1n(CC(O)COCc2ccccc2)c2ccccc2[n+]1C (centres undefined)	-	-	8.91µM	-	-	RGS12 GoLoco inh-2=12.6µM
Cc1ccc(CNC(=O)CN2C(=O)C3(SCC(=O)N3c3cc(C)cc(C)c3)c3ccccc32)cc1 (centres undefined)	-	.	.	.	.
Cc1[nH]c2ccccc2c1C(=O)CN1CCN(C2CCCCC2)CC1	.	-	1.78µM	-	-	RGS12 GoLoco inh-2=?
CCOC(=O)C1=C(CS(=O)(=O)c2ccc(F)c(C)c2)NC(=O)NC1c1ccccc1OC (centres undefined)	-	.	.	.	.
COc1ccc(S(=O)(=O)N2CCN(CC(=O)Nc3ccc(Cl)c(C(F)(F)F)c3)CC2)cc1	-	.	.	.	.
